# ± gives the standard deviation. In all, about 8,200 sequences were measured (“pre-steady-state target cleavage rate”: median about 0.024, highest 2% from about 1.3 on). This is one part of a sample in which the highest values are shown more often than they occur.
# System: MIWI (PIWIL1) piRISC loaded with L1MC piRNA (30 nt)
# Test: pre-steady-state target cleavage rate (min^-1); MIWI and MILI are mouse PIWI proteins and EfPiwi is from a freshwater sponge; tags in brackets are library labels; higher = faster piRNA-guided slicing of the target
# Conditions: guide: L1MC piRNA 5'p-UAACUAAAUACUAUGCAAGCUGUAGGUCCU
# Description: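 Cleave-'n-Seq: a library of target RNAs (target site embedded in constant flanks, ACAGCATTCCGCGTTAGTGATATCCG... 5' flank; DNA-blocked outside the site) at 0.1 nM was incubated with 1 nM active mouse MILI or MIWI piRISC (synthetic 5'-monophosphorylated piRNA guide) with or without 500 nM mouse GTSF1 at 33 °C for 1 min to 16 h. Uncleaved targets were sequenced and normalised to non-target controls, and the pooled three trials were fitted to a burst-and-steady-state model to give the pre-steady-state cleavage rate (min^-1; k3 is constrained to at most 1e-4). Sequence is the target site only; target names encode pairing extent (gX:gY) and contiguous / 1-mismatch / 2-mismatch / bulge geometry. Fits with R² ≤ 0 are excluded.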
# [1] = auxiliary factor: none (no GTSF1)
# [2] = auxiliary factor: 500 nM mouse GTSF1
Sequence,pre-steady-state target cleavage rate [1],pre-steady-state target cleavage rate [2]
UCCUGGAACAGCUUGCAUAGUAUUCUAGUUA,0.0119 ± 0.0031,0.285 ± 0.041
UGGACGUACAGCUUGCAUAGUAUUUUGUUA,0.052 ± 0.009,0.75 ± 0.055
UCCUGGAACUGCUAGCAUAGUAUUUAGUUA,0.00949 ± 0.0035,0.534 ± 0.037
UCCUGCUACAGCUUGCAUAGUGUUUAGUUA,0.0278 ± 0.0045,0.648 ± 0.045
UGGUGCUACAGCUUGCAUAGUAUUUAGUUA,0.0764 ± 0.017,0.988 ± 0.079
UCCUGGAUGUCGAAGGAUAGUAUUUUGUUA,< 0.0001,–
AGGUCCUACAGCUUGCAUAGUAUUUAGUAA,0.0647 ± 0.012,0.77 ± 0.055
UCCUGGAACAGCUUGCUUUGUAUUUAGUUA,0.00848 ± 0.0027,0.0971 ± 0.011
UCGACCUACAGCUUGGAUAGUAUUUAGAAA,0.00679 ± 0.002,0.372 ± 0.044
UCCACCUGCAGCUUGCAUAGUAUUUAGUUA,0.0541 ± 0.011,1.15 ± 0.13
UCCUGGUACAGCUUGCAUAGUAUUCUAGUUA,0.00651 ± 0.0028,0.442 ± 0.092
UCCUGGAUGUGCUUGCAUAGUAAUUAGUUA,0.0162 ± 0.0045,0.0816 ± 0.011
UGGACCUACAGCUUGCAUAGAAUUUACAAA,–,0.29 ± 0.062
UCCUGGAUGAGCUUGCAUAGUAUUCUAGUUA,0.0103 ± 0.0031,0.28 ± 0.036
UCCUGGAUGUCCUUGGAUAGUAUUUUGUUA,–,0.0668 ± 0.017
AGGACCUACAGCUUGCAUAGUAUAUAGUAA,0.0216 ± 0.0048,0.493 ± 0.058
UCCUCGAUCAGCUUGCAUAGUAUUUAGUAA,0.04 ± 0.0086,1.06 ± 0.048
UCCUGGUUCAGCAUGCAUAGUAUUUAGUUA,0.0172 ± 0.0043,0.93 ± 0.036
UCCUGGAUGUCGAACGUAUCUAAUUAGUAA,< 0.0001,–
UCGACCUACAGCUUCGCAUAGUAUUUAGUUA,0.0168 ± 0.004,1.33 ± 0.07

Sequence,pre-steady-state target cleavage rate [1],pre-steady-state target cleavage rate [2]
UCCUGGAACACCUUGGAUAGUAUUUAGUUA,0.00651 ± 0.0022,0.286 ± 0.038
UCCACCUCACAGCUUGCAUAGUAUUUAGUUA,0.0701 ± 0.012,1.06 ± 0.051
AGGACCUACAGCUUGCAUAGUUAAAUCAAA [g10:g30:cont:t1A],–,0.159 ± 0.046
UCCUGGAACAGCUUGCAUUGUAAUUAGUUA,0.018 ± 0.006,0.375 ± 0.032
UCCCCCUACAGCUUGCAUAGUAUUUAGUUA,0.0819 ± 0.014,1.28 ± 0.039
UCCUCCUACAGCUUGCGAUAGUAUUUAGUUA,–,0.0601 ± 0.018
UCCUGCUACAGCUCGCAUAGUAUUUAGUUA,0.0391 ± 0.0067,1.14 ± 0.062
UGGACCUACAGCUUGGAUAGUAUUUAGAAA,0.0107 ± 0.003,0.342 ± 0.047
UGGACCUACAGCUAGGAUAGUAUUUAGUUA,0.00938 ± 0.0019,1.39 ± 0.068
UCCACCUACAACUUGCAUAGUAUUUAGUUA,0.0505 ± 0.0067,0.869 ± 0.025
UGGACCCACAGCUUGCAUAGUAUUUAGUUA,0.0699 ± 0.011,1.43 ± 0.091
UCCACCUACAGCUUGCAUAGUUUUUUCAAA,–,0.144 ± 0.028
AGGACCUACGCUUGCAUAGUAUUUAGUUA,0.0719 ± 0.013,1.27 ± 0.066
UCGACCUACAGCUUGCUAUAGUAUUUAGUUA,–,0.0661 ± 0.018
UCCUCCUACAGCUUGCAUUGAAUUUAGUUA,0.00617 ± 0.0025,0.183 ± 0.018
UCCUCCAACAGCUUGCAUAGUAUUUAGUUA,0.0735 ± 0.013,1.37 ± 0.041
UCGACCAACUGCUUGCAUAGUAUUUAGUUA,0.0724 ± 0.012,1.43 ± 0.041
UCCUGCAACAGCUAGCAUAGUAUUUAGUUA,0.0185 ± 0.004,1.12 ± 0.047
UCGACCUACAGCUUGCAUAGUAUUUAGUUUA,0.0631 ± 0.0099,1.27 ± 0.058
AGCUCCUACAGCUUGCAUAGUAUUUAGUUA,0.0847 ± 0.013,1.37 ± 0.053

Sequence,pre-steady-state target cleavage rate [1],pre-steady-state target cleavage rate [2]
UGGAGCUACAGCUUGCUUAGUAUUUAGUUA,0.0391 ± 0.0074,1.33 ± 0.062
UCCUGGUACACCUAGCAUAGUAUUUAGUUA,0.00414 ± 0.0028,0.278 ± 0.063
UCCUGCAACAGCUUGCAUAGUAUUUAGUUA,0.0696 ± 0.017,1.57 ± 0.12
UGGACCUACACCUUGCAUAGUAUUUAGUUA,0.0585 ± 0.0088,1.23 ± 0.045
UCGACCUACAGCUUGCAUAGUAUUGAGUUA,0.0477 ± 0.0089,0.499 ± 0.042
UGGACCUACAGCUUGUAUAGUAUUUAGUUA,0.0563 ± 0.012,1.77 ± 0.11
UGGACCUACAGCAUGCAUAGUAUUUAGUUA,0.0549 ± 0.011,1.38 ± 0.078
UCCUGGUUGAGCUUGCAUAGUAUUUAGAAA,0.00555 ± 0.0033,0.135 ± 0.024
AGGACCUACAGUUGCAUAGUAUUUAGUUA,0.0102 ± 0.0034,0.988 ± 0.07
UGGACCUUCAGCUUGCAAAGUAUUUAGUUA,0.0368 ± 0.0084,1.34 ± 0.073
UGGACCUACAGCCUGCAUAGUAUUUAGUUA,0.0741 ± 0.013,1.34 ± 0.048
UCCUCCUUCAGCAUGCAUAGUAUUUAGUUA,0.0155 ± 0.0034,1.01 ± 0.043
UGGUCGUACAGCUUGCAUAGUAUUUAGUUA,0.073 ± 0.0095,1.33 ± 0.056
AGGUCCUACAGCUUGCAUAGUAUUAAGUUA,0.054 ± 0.013,0.381 ± 0.034
UCCUGCUGCAGCUUGCAUAGUAUUUAGUUA,0.0512 ± 0.011,1.27 ± 0.058
UCCACUUACAGCUUGCAUAGUAUUUAGUUA,0.0668 ± 0.0094,1.17 ± 0.034
UCCUCGUACAGCUUGGAUAGUAUUUAGUUA,0.0636 ± 0.011,1.22 ± 0.062
UCCUCCCUACAGCUUGCAUAGUAUUUAGUUA,0.075 ± 0.016,1.09 ± 0.038
AGCACCUUCAGCUUGCAUAGUAUUUAGUUA,0.0548 ± 0.014,0.711 ± 0.089
AGGACCUACAGCUUGGAUAGUAUUUAGUUA,0.0813 ± 0.013,1.67 ± 0.052

# Reference: the supplement of paper PMC10338343
